Source: PubChem BioAssay AID463173 (ICCB-Longwood Screening Facility, Harvard Medical School, 2010)
The whole screen tested about 52,000 compounds, of which about 4,300 (8.3%) were called active. The sample holds actives, similar compounds and a random draw of the others, so the mix is not that of the screen. Rule as the data show it: active = survival mostly below about 52% (no sharp cut-off); inactive = mostly above about 56%.

system: DeltatarO mutant; assay: growth inhibition of S. aureus wild type versus tarO mutant, primary screen, teichoic acid synthesis inhibitors, RN4220, OD600 (AID 463173); conditions: OD600, 18 h, hits give low values, screened at 18.75 µg/mL (by protocol)

SMILES	survival
CCN(CC)C(=O)Cn1c(=O)n(-c2ccc(Cl)c(Cl)c2)c(=O)c2c(C)c(C(=O)N(CC)CC)sc21	83% (inactive)
CCC(Oc1ccccc1F)C(=O)Nc1c(C(=O)c2ccccc2)oc2ccccc12 (stereo unspecified)	53% (inactive)
CC(C)CCNC(=O)c1ccc(Cn2c(SCC(=O)NC(C)C)nc3ccccc3c2=O)cc1	144% (inactive)
CC1=C(C(=O)Nc2ccc(C)cc2C)C(c2ccccc2)n2ncc(C(=O)Nc3ccccc3)c2N1 (stereo unspecified)	58% (inactive)
COc1ccc(OC)c(NC(=O)c2c(NCc3ccc(C)o3)sc3c2CCC(C)C3)c1 (stereo unspecified)	52% (active)
Cc1ccc2nc(-c3cc(NC(=O)COc4ccc(C)c(C)c4)ccc3Cl)oc2c1	30% (active)
CCc1cccc(CC)c1N(COC)C(=O)Cn1c(C)nc2ccccc21	59% (inactive)
Cc1ccc(CSc2oc(-c3cccs3)nc2S(=O)(=O)c2ccccc2)cc1	65% (inactive)
CC(=O)Nc1ccc(NC(=O)CCc2c(C)nc3c(c(C)nn3-c3ccccc3)c2C)cc1	107% (inactive)
CCN(CC)CC(=O)N1CCCC1=O	100% (inactive)
COc1ccc(N(Cc2nnc3n2CCCCC3)C(=O)Nc2ccc(Cl)cc2)cc1Cl	85% (inactive)
O=C(c1ccccc1Cl)N(Cc1ccco1)Cc1ccco1	60% (inactive)
Cc1cc(O)c(CN2CCN(c3ccc(F)cc3)CC2)c2oc(=O)cc(C)c12	46% (inactive)
CCC(CC)C(=O)Nc1ccc(-c2cn3cccnc3n2)cc1	91% (inactive)
Cc1cccc(CC(=O)N2CC(=O)Nc3ccc(C)cc3C2c2ccc(F)cc2)c1 (stereo unspecified)	50% (inactive)
Cc1cccc(N2CCN(C(=O)c3cc4c(=O)n(C)c5ccccc5c4s3)CC2)c1C	47% (active)
COc1ccc(-c2nsc(NC(=O)COc3ccc(C)c(C)c3)n2)cc1	65% (inactive)
COc1ccc(N(C(=O)c2ccc(OC)c(OC)c2)S(=O)(=O)c2ccc(Cl)cc2)cc1	80% (inactive)
COc1cccc(-n2cc(C(=O)Nc3ccccc3C(N)=O)c3ccccc3c2=O)c1	67% (inactive)

SMILES	survival
CCCCc1ccc(NC(=O)CSc2nnc3[nH]c(=O)cc(C)n23)cc1	95% (inactive)
Cc1ccc(CNC(=O)C(=O)NCC(c2cccnc2)N2CCN(c3ccc(F)cc3)CC2)cc1 (stereo unspecified)	73% (inactive)
Cc1ccc(NC(=O)c2oc3ccccc3c2NC(=O)c2ccccc2C)cc1	79% (inactive)
COc1ccc(Nc2ncnc3scc(-c4ccc(F)cc4)c23)cc1	92% (inactive)
CCSc1nnc(C2CCCN(CC(=O)Nc3nc(C)cs3)C2)n1C (stereo unspecified)	91% (inactive)
COc1ccc(-c2noc(CSc3nnc(C)n3-c3ccc(C)cc3)n2)cc1	57% (active)
CCOC(=O)c1cnc2c(C)cc(Cl)cc2c1NCCc1ccc(OC)c(OC)c1	31% (active)
Cc1ccc(Cl)cc1NC(=O)Cn1c(=O)oc2cc(S(=O)(=O)N3CCCC3)ccc21	81% (inactive)
COc1ccccc1C(=O)Nc1ccccc1C(=O)OCc1cc(=O)n2ccsc2n1	-5% (active)
COC(=O)c1ccc(NC(=O)CSc2nc(=O)[nH]c3c2CCCC3)cc1	75% (inactive)
COC(=O)c1ccc(-n2nnc(-c3nc(-c4ccc5c(c4)OCO5)no3)c2C)cc1	82% (inactive)
CN1CCSc2ccc(C(=O)NCc3ccccc3)cc21	67% (inactive)
O=C(Cn1cnc2ccccc2c1=O)NCCC(=O)Nc1ccc(F)cc1	85% (inactive)
COc1ccc(C(=O)/C=C/c2cn(CC(O)CN3CCc4ccccc43)c3ccccc23)cc1OC (stereo unspecified)	68% (inactive)
CCC(C(=O)NC1CCCCC1)n1c(SCc2ccc(F)cc2)nc2ccncc21 (stereo unspecified)	73% (inactive)
Cc1ccc2c(Sc3ccc(Cl)cc3)c(C(=O)N3CCC(C)CC3)[nH]c2c1	69% (inactive)
Cc1ccccc1Cn1nnc2c(=O)[nH]c(C3CCCN(C(=O)c4ccc(C(C)(C)C)cc4)C3)nc21 (stereo unspecified)	7% (active)
Cc1ccc(CNC(=O)C(C)n2nc(C)n3c(cc4sccc43)c2=O)cc1 (stereo unspecified)	111% (inactive)
Cc1cc(NC(=O)Cc2ccccc2)cc(-c2nc3ccccc3o2)c1O	79% (inactive)

SMILES	survival
Cc1ccc(-n2c(=O)c3c4c(sc3n(Cc3cc(=O)n5cc(Cl)ccc5n3)c2=O)CCC4)cc1C	169% (inactive)
COc1ccc(CN(C)c2ccc(-c3nc(-c4ccccc4)no3)cc2[N+](=O)[O-])cc1	71% (inactive)
CCc1ccc(Nc2cc(C)nc3nc(Cc4ccc(Cl)cc4)nn23)cc1	101% (inactive)
Cc1ccc(C(=O)NCC(c2cccs2)S(=O)(=O)c2cccs2)cc1C (stereo unspecified)	78% (inactive)
COc1cc(C)c(S(=O)(=O)N2CCCC(C)C2)cc1C (stereo unspecified)	81% (inactive)
COc1ccccc1CCNC(=O)C(=O)NCC(c1cccs1)S(=O)(=O)c1ccccc1 (stereo unspecified)	82% (inactive)
CCOC(=O)c1ccccc1NC(=O)c1ccc2c(Cl)c3c(nc2c1)CCC3	96% (inactive)
CC1C(=NO)C(C)C(c2ccccc2)NC1c1ccccc1 (stereo unspecified)	99% (inactive)
CCOc1cc(C(=O)N(Cc2nc(-c3ccc(C)cc3)no2)C(C)C)cc(OCC)c1OCC	50% (active)
CCc1ccccc1NC(=O)Cn1c(=O)n(CCc2ccccc2)c(=O)c2ccccc21	89% (inactive)
COc1ccc(NC(=O)Cn2cc(C(=O)C3CCCCC3)c3ccccc32)cc1	71% (inactive)
O=C(Nc1ccc(Br)c2cccnc12)c1cccc2ccccc12	29% (active)
O=C(Cc1ccccc1)NC1CCN(S(=O)(=O)c2cccc(F)c2)CC1	80% (inactive)
O=C(NCCCc1ccccc1)c1nn(-c2ccccc2)nc1CO	77% (inactive)
CCCS(=O)(=O)c1ncc(Cl)c(C(=O)Nc2c(C(=O)c3ccccc3)oc3ccccc23)n1	102% (inactive)
Cc1ccc2[nH]c3nc(NN)nnc3c2c1	77% (inactive)
CCOc1ccc(CN2CCc3nc(N4CCN(c5ccccn5)CC4)ncc3C2)cc1OC	120% (inactive)
Cc1oc(-c2ccc(Cl)cc2)nc1CN1CCCC(C(=O)NCCc2ccccc2)C1 (stereo unspecified)	44% (active)
